Test results: ChEMBL document CHEMBL1961873, “Compounds: GSK PKIS; Assays: Nanosyn kinase panel” (2012)

What was measured:
[1] = target: Sphingosine kinase 1 (Homo sapiens) (UniProt Q9NYA1); details: at 1 µM;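 also: mean SPHK1 inhibition value reported from the GSK PKIS kinase panel screen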
[2] = target: T1, Sphingosine kinase 2 (Homo sapiens) (UniProt Q9NRA0); details: at 0.1 µM
T1 sequence (whole entry): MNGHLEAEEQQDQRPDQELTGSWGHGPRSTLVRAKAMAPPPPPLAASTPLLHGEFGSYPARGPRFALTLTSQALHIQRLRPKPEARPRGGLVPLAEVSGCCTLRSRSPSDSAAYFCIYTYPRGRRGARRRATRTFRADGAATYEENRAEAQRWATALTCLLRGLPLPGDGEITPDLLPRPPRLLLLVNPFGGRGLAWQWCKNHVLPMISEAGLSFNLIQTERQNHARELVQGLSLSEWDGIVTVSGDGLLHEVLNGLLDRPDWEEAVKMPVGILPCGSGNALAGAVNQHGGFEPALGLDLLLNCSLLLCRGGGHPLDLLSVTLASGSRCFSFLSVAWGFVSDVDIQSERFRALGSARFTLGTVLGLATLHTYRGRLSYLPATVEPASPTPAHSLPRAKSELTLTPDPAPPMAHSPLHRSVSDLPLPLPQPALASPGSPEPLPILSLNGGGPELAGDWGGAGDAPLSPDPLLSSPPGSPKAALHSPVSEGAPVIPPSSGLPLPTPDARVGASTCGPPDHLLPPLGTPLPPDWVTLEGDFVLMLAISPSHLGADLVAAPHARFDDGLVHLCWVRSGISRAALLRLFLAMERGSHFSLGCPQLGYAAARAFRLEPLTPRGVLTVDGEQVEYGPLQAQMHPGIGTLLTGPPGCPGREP

[3] = target: T1, Sphingosine kinase 2 (Homo sapiens); details: at 1 µM
[4] = target: Casein kinase II subunit alpha (Homo sapiens) (UniProt P68400); details: at 1 µM;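 also: reported value is the mean CK2 inhibition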
Casein kinase II subunit alpha (Homo sapiens), sequence (P68400 whole entry, looked up): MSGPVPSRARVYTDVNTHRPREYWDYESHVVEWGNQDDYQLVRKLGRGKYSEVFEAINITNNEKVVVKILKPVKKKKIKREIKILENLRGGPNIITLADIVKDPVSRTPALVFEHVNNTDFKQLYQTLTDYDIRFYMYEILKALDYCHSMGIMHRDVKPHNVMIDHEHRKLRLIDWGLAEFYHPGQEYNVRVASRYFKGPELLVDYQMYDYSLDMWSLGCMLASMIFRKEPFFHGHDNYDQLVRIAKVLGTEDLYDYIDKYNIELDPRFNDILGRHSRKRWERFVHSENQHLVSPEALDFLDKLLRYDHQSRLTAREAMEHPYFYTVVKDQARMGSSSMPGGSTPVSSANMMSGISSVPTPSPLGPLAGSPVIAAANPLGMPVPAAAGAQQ

[5] = target: T2, Inhibitor of nuclear factor kappa-B kinase subunit alpha (Homo sapiens) (UniProt O15111); details: at 0.1 µM
T2 sequence (whole entry): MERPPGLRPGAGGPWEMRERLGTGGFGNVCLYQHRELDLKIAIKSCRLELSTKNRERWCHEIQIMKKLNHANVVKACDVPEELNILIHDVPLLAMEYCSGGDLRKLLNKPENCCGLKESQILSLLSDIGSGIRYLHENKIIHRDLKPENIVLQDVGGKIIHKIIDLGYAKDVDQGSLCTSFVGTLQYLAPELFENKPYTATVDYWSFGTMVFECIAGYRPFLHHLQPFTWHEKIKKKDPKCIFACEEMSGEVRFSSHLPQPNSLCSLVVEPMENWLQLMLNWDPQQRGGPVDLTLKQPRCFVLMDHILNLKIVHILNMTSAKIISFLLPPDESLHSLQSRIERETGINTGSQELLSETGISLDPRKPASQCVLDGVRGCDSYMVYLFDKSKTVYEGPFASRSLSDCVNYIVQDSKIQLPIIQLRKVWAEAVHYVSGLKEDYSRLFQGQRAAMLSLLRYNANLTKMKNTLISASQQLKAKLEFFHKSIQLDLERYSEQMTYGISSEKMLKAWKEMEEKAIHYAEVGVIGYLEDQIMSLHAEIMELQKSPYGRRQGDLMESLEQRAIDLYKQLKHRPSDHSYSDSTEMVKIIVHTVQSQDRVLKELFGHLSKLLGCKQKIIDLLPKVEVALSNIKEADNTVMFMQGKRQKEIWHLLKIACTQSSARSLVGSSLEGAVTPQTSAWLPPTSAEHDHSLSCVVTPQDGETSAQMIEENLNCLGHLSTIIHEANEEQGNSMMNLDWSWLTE

[6] = target: T2, Inhibitor of nuclear factor kappa-B kinase subunit alpha (Homo sapiens); details: at 1 µM
[7] = target: T3, Inhibitor of nuclear factor kappa-B kinase subunit beta (Homo sapiens) (UniProt O14920); details: at 0.1 µM
T3 sequence (whole entry): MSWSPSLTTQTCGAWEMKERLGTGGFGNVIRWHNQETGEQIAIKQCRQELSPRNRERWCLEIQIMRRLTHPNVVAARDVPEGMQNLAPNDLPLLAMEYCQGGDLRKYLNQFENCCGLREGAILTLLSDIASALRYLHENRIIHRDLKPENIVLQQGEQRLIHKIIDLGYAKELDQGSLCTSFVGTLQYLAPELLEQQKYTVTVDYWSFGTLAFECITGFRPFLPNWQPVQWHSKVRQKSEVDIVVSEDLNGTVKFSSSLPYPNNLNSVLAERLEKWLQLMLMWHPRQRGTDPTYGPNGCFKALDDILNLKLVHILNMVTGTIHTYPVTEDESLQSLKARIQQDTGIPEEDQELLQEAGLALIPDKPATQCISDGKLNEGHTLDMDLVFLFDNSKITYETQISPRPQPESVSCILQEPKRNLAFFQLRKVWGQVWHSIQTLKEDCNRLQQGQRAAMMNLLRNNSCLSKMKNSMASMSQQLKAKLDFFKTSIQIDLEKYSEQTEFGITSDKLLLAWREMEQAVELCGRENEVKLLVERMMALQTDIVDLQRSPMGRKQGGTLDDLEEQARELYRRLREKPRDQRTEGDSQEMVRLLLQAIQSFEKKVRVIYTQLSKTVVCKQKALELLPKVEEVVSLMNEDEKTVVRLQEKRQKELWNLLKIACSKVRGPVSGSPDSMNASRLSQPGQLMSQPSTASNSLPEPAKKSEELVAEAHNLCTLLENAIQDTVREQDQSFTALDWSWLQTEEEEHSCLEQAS

[8] = target: T3, Inhibitor of nuclear factor kappa-B kinase subunit beta (Homo sapiens); details: at 1 µM
[9] = target: T4, Inhibitor of nuclear factor kappa-B kinase subunit epsilon (Homo sapiens) (UniProt Q14164); details: at 0.1 µM;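 also: mean inhibition of IKKε reported, from the GSK PKIS dataset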
T4 sequence (whole entry): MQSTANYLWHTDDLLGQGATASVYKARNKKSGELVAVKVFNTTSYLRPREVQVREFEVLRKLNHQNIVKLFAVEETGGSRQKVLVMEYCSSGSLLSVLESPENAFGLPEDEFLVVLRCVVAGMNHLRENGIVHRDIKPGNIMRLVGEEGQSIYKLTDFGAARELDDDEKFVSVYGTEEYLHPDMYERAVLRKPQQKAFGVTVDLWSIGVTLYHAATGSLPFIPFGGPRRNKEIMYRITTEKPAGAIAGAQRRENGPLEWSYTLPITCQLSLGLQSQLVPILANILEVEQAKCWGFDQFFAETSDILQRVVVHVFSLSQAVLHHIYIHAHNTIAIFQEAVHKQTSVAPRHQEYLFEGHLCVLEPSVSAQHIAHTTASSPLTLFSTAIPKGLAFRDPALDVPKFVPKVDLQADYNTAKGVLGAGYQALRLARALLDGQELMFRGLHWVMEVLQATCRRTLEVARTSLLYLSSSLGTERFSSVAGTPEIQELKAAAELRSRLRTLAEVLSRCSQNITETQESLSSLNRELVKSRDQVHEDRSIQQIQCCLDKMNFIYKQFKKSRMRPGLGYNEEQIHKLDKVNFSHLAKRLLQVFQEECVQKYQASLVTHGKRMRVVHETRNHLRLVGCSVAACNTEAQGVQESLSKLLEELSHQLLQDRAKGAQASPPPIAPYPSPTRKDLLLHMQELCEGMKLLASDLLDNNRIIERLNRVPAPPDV

Sphingosine kinase 1 (Homo sapiens), sequence (Q9NYA1 whole entry): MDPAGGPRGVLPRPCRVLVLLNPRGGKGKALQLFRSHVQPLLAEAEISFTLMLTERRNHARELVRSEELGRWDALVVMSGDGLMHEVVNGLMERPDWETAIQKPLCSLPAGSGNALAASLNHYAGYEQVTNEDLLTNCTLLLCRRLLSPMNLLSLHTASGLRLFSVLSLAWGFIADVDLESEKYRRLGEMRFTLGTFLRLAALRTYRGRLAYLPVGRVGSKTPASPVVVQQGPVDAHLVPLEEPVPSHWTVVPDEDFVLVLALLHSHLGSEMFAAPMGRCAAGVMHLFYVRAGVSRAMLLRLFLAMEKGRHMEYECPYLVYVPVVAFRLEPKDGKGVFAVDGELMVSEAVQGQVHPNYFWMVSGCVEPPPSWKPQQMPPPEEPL

CS(=O)(=O)CCNCc1cc(-c2cc3c(Nc4ccc(OCc5cccc(F)c5)c(Cl)c4)ncnc3s2)cs1
inhibition [1]: 3.45% | inhibition [2]: -0.27% | inhibition [3]: 0.36% | inhibition [4]: 2.87% | inhibition [5]: 10.9% | inhibition [6]: 9.95% | inhibition [7]: 7.54% | inhibition [8]: 6.76% | inhibition [9]: 6.48%
